Measured values: PubChem BioAssay (Tox21)
Values without a mark were called inactive. Where a call stands in place of a potency, no number is given. Active and inactive are the calls of the source. The call rests on the fitted dose curve; in most records, active means well fitted curve in the direction sought with a large enough effect in the repeat runs; inconclusive means weak or mixed curves; inactive means flat fitted curve, though single readings scatter.

Test: qHTS assay to test for compound auto fluorescence at 460 nm (blue) in HEK293 cells (AID 720678)
Conditions: blue autofluorescence 405/460 nm; series mostly up to 91.3 µM
In short: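 Triamterene serves as the blue fluorophore standard. Compound signal at 405/460 nm is read in HEK293 wells (2,000 cells, 10% dialyzed FBS) after overnight treatment at 37C.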

| SMILES | Potency | fluorescence, % of triamterene |
| --- | --- | --- |
| Nc1ccc(C(=O)OCCCOC(=O)c2ccc(N)cc2)cc1 | inactive | – |
| CSc1ccc(Oc2ccc(S(N)(=O)=O)cc2CN(C)C)cc1C | inactive | – |
| NC(=O)N(O)[C@@H]1COc2cc(OCc3ccccc3)ccc21 | inactive | – |
| N#C/C(=C1/SC[C@@H](c2ccc(Cl)cc2Cl)S1)n1ccnc1 | inactive | – |
| c1cc[c]([Bi]([c]2ccccc2)[c]2ccccc2)cc1 | inactive | – |
| CC(=O)OCC(=O)[C@@]12OC(C)(C)O[C@@H]1C[C@H]1[C@@H]3C[C@H](F)C4=CC(=O)C=C[C@]4(C)[C@@]3(F)[C@@H](O)C[C@@]12C | – | -0.188% [at 18.6 µM] |
| CCCCCCOC(=O)CCCCCCCC(=O)OCCCCCC | inactive | – |
| O=C(Nc1ccccc1)Nc1ccccc1 | inactive | – |
| CC(N)CN (stereo not drawn) | inactive | – |
| O=C(CCCN1CCN(c2ccc(F)cc2)CC1)NC1c2ccccc2CSc2ccccc21 (stereo not drawn) | inactive | – |
| CCc1cccc(N(C)C(N)=Nc2cccc3ccccc23)c1 | inactive | – |
| O=C(CCC1CCN(Cc2ccccc2)CC1)c1ccc2c(c1)NCCCC2 | inactive | – |
| COc1cc2ncnc(Nc3ccc(F)c(Cl)c3)c2cc1OCCCN1CCOCC1 | inactive | – |
| CN(C)C(=O)Nc1ccc(Oc2ccc(Cl)cc2)cc1 | inactive | – |
| CC(C)C(OC(=O)c1ccccc1)C(C)(C)COC(=O)c1ccccc1 (stereo not drawn) | inactive | – |
| Cc1nccn1-c1ccc(Sc2cccc(C3(C(N)=O)CCOCC3)c2)cc1 | inactive | – |
| CC1=C(/C=C/C(C)=C\C=C\C(C)=C\C(=O)O)C(C)(C)CCC1 | inactive | – |
| CCCCN(CCCC)C(=S)SSC(=S)N(CCCC)CCCC | inactive | – |
| Cc1c(C(=O)NN2CCCCC2)nn(-c2ccc(Cl)cc2Cl)c1-c1ccc(Cl)cc1 | inactive | – |

| SMILES | Potency | fluorescence, % of triamterene |
| --- | --- | --- |
| Brc1cc(-c2ccc(Br)c(Br)c2Br)cc(Br)c1Br | inactive | – |
| CC(=O)Oc1ccc2c(c1)CC[C@@H]1[C@@H]2CC[C@]2(C)[C@@H](O)CC[C@@H]12 | inactive | – |
| COC(OC)(C(=O)c1ccccc1)c1ccccc1 | inactive | – |
| Cc1ccc(S(=O)(=O)NC2CCCCC2)cc1 | inactive | – |
| CC1C2CC(CC2C2CCCC(O)C2)C1(C)C (stereo not drawn) | inactive | – |
| CC1=NN(c2ccc(C(=O)O)cc2)C(=O)C1 | inactive | – |
| CC[C@H](NC(=O)c1cc(F)ccc1NS(=O)(=O)c1cccc2cccnc12)c1ccccc1 | inactive | – |
| COCc1c(C(C)C)nc(C(C)C)c(/C=C/[C@@H](O)C[C@@H](O)CC(=O)O)c1-c1ccc(F)cc1 | inactive | – |
| CC(C)c1nnc2ccc(-c3ocnc3-c3cc(F)ccc3F)cn12 | inactive | – |
| COc1cc2c(N3CCN(C(=O)Nc4ccc(OC(C)C)cc4)CC3)ncnc2cc1OCCCN1CCCCC1 | inactive | – |
| CCCc1c(OCCCOc2ccc(OCC(=O)O)cc2)ccc(C(C)=O)c1O | inactive | – |
| CC(Cl)C(Cl)Cl (stereo not drawn) | inactive | – |
| Nc1ccc(Cl)cc1[N+](=O)[O-] | inactive | – |
| NC(=O)Cn1c(=O)cc(CCN2CCN(c3nccc4sccc34)CC2)c2ccc(F)cc21 | inactive | – |
| CCCC1C(CC)=CC(CC)=CN1c1ccccc1 (stereo not drawn) | inactive | – |
| CC(C)(O)c1ccccc1CC[C@@H](SCC1(CC(=O)O)CC1)c1cccc(/C=C/c2ccc3ccc(Cl)cc3n2)c1 | inactive | – |
| CC(C)CCCCCOC(=O)CCCCC(=O)OCCCCCC(C)C | inactive | – |
| CC(=O)[C@H]1CC[C@H]2[C@@H]3C=CC4=CC(=O)CC[C@@]4(C)[C@@H]3CC[C@]12C | – | -0.137% [at 18.6 µM] |
| COCCOC | inactive | – |
